A selection: hits, their analogues and other compounds. The true share with any hit is near 5.2%.
FBPA coupling cs = qHTS Assay for Inhibitors of Fructose-1,6-bisphosphate Aldolase from Giardia Lamblia: Coupling assay counterscreen. coupling enzyme system counterscreen, AmpLite Red fluorescence. activity change, negative = inhibition, % at 58.2 µM, hits read low. 0.67% of 290,000 active; in the data active = activity change below about -30%
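Compounds tested against the coupling enzymes alone at 57.5 uM final; readout was AmpLite Red fluorescence (525/598 nm) after 20 min at RT.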
Tau fibril FP = qHTS for Inhibitors of Tau Fibril Formation, Fluorescence Polarization; K18 P301L tau heparin fibrillization, Alexa594 FP, 6 h; Potency, µM (titrated, usually from 57.7 µM), inactives show at the highest dose activity, negative = inhibition, most hits filed as inhibitors; 0.39% of 280,000 active; note: potency is the fitted concentration of half-maximal effect; nearly all actives have a fitted effect of over 55% in size
Target sequence (P10636 561-689 P618L limits assumed): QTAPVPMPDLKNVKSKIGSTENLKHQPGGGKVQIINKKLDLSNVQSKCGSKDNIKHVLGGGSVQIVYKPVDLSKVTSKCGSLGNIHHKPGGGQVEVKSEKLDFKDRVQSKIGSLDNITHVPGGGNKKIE
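Human K18 P301L fragment (15 uM unlabeled plus 0.24 uM Alexa 594-labeled) in 100 mM sodium acetate pH 7 with compound, aggregation induced by 20 uM heparin for 6 hr at 37 C. ThT (30 uM) added for 1 hr, then Alexa 594 FP read.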
Tau fluor counter = Counterscreen qHTS for Inhibitors of Tau Fibril Formation, Fluorescence Polarization | tau K18 P301L Alexa594 fluorescence, heparin fibrillization | Potency, µM (highest dose often 57.7 µM), inactives show top-dose activity change, negative = decrease | 0.93% of 280,000 active | AID 1463, 2008; note: potency is the fitted concentration of half-maximal effect; nearly all actives have a fitted effect of over 55% in size
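Human tau K18 P301L (15 uM unlabeled, 0.24 uM Alexa 594-labeled) in 100 mM sodium acetate pH 7 with 20 uM heparin, 6 hr at 37 C. ThT 30 uM added, 1 hr ambient; Alexa 594 FP and total fluorescence read at 555/632 nm.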
Tau fibril ThT = qHTS for Inhibitors of Tau Fibril Formation, Thioflavin T Binding; recombinant tau K18 P301L (four-repeat tau fragment), heparin-induced fibrillization, ThT fluorescence; Potency, µM (series often up to 57.4 µM), without a hit: at the top dose activity, negative = inhibition, hits mostly inhibitors; AID 1460, 2008; 2.1% of 270,000 active; Microtubule-associated protein tau (Homo sapiens), P10636; note: potency is the fitted concentration of half-maximal effect; nearly all actives have a fitted effect of over 55% in size
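K18 P301L tau (15 uM + 0.24 uM Alexa 594-tagged), heparin 20 uM, NaOAc pH 7, 6 h 37 C; ThT 30 uM, 1 h RT, ex 450/em 510 nm.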
Sfp PPTase inh = qHTS Assay for Inhibitors of Bacillus subtilis Sfp phosphopantetheinyl transferase (PPTase); 4'-phosphopantetheinyl transferase ffp (Bacillus subtilis), Q9F4F7; Biochemical Sfp PPTase activity, qHTS; Potency, µM, for the others: largest response in the series, negative = inhibition, actives largely listed as inhibitors; 3.5% of 310,000 active; AID 1490, 2009;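 note: the enzyme is Sfp with the accession as filed and its product quenches rhodamine fluorescence; potency is the fitted concentration of half-maximal effect; 0% = enzyme reaction without inhibitor and -100% = no enzyme wells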
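Compounds were incubated with enzyme (final 15 nM) for 15 min at room temperature before substrate addition started the reaction. Fluorescence at 525 nm excitation, 598 nm emission was recorded immediately and after 30 minutes.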
* = called active by the depositor; ? = inconclusive; nt = no result shown; [ ] = dose if it differs, or a comment. Unless noted, calls come from the whole dose curve; as a rule, active = well fitted curve in the direction sought with a large enough effect; inconclusive = small, poorly fitted or top-dose-only effect, or another doubt; inactive = no such curve, though single readings can be large; an effect the other way counts as inactive or inconclusive. Unless noted, % is set by controls: 0 for no effect and ±100 for the full control effect.

SMILES | FBPA coupling cs | Tau fibril FP | Tau fluor counter | Tau fibril ThT | Sfp PPTase inh
C/C(=N\Nc1nc2ccccc2[nH]1)c1ccc2c(c1)OCO2 | -3.7 | 8.7% | ? | ? | -13.8%
Cc1ccc(CCNC(=O)C23CN(Cc4ccccc4)CC2C(c2ccc([N+](=O)[O-])cc2)=NO3)cc1 (stereo not drawn) | -8.7 | ? | -24.3% | -11.2% | 10µM*
O=S(=O)(NCc1ccc(F)cc1)c1ccc2[nH]c3c(c2c1)CCCC3 | nt | 9.9% | 12.6µM*[quencher] | -5.3% | nt
CC(=O)Nc1ccc(C(=O)CSc2nnc(-c3ccccc3)n2-c2ccccc2)cc1 | nt | -11.6% | -8.4% | -6.9% | nt
Oc1ccccc1N=Nc1nc(-c2ccccc2)c(-c2ccccc2)[nH]1 | -1.4 | -5.5% | 11.2µM*[quencher] | 4.47µM* | 3.3%
Cc1cc(C)c(O)c(-c2cc(C(=O)Nc3ccc(S(=O)(=O)N4CCOCC4)cc3)[nH]n2)c1 | 0.3 | ? | 14.1µM*[quencher] | 0.9% | 18.7%
CN1C(=O)c2ccc(N(C)C)cc2C1=O | 1.7 | 4.8% | 1.8% | -12.7% | -3.8%
CCC(=O)Nc1cc(-c2nc3ccccc3s2)c(Cl)cc1Cl | nt | -7.8% | -0.2% | 3.5% | nt
COc1ccc(NC(=O)CCc2nnc3n(Cc4ccccc4Cl)c(=O)c4ccccc4n23)cc1 | nt | -14.8% | 1.5% | 11.5% | nt
Clc1ccc(OCCCNCc2ccccc2)c2ccccc12 | -2.4 | nt | nt | nt | 56.2µM*
CSc1ccccc1NC(=O)C1CCCO1 (stereo not drawn) | 1.3 | -0.9% | 6.3% | -4.6% | 79.4µM*
Cc1c(C(=O)Nc2ccc(F)cc2)oc2ccc(S(=O)(=O)N3CCCCCC3)cc12 | nt | ? | ? | -2.8% | nt
O=C(O)c1ccc2c(c1)C(=O)N([C@H](Cc1ccc(O)cc1)C(=O)O)C2=O | 7.3 | nt | nt | nt | 20.3%
COC(=O)CCCC1=CC2=CC(=O)C(C)(OC(=O)c3cccs3)C(=O)C2=CN1CCCOC(C)C (stereo not drawn) | -30.9* | -0.7%[11.6 µM] | -5.2%[11.6 µM] | ? | 2.6%
CCOc1ccccc1C(=O)Nc1c[nH]c(=O)[nH]c1=O | -32.7* | nt | nt | nt | 16.9%
S=C(NCCSCc1ccc(Cl)cc1Cl)Nc1ccccc1 | 2.0 | ? | ? | -14.6% | 15.3%
COc1cccc(N=Nc2c(=O)[nH]n3c(=O)c4c([nH]c23)CCC4)c1 | -0.4 | 7.2% | -20.7% | 7.08µM* | -26.8%
C=CCN1C(c2cccc(C(F)(F)F)c2)=CS/C1=C(/C#N)c1nnc(N2CCOCC2)n1-c1ccccc1 | -2.4 | 2.0% | -15.0% | ? | -29.1%
O=[N+]([O-])c1ccc(N=Nc2c(O)[nH]c3ccc(F)cc23)cc1 | 1.7 | nt | nt | nt | -12.2%
CCOC(=O)c1sc2nc3c(SCCC(=O)O)cc(C(=O)c4cc(OC)ccc4O)cn3c(=O)c2c1C | -8.1 | -4.3% | -23.7% | 25.1µM* | -22.5%
CCCC(=O)Nc1c(I)cc(I)c(C[C@H](CC)C(=O)O)c1I | nt | nt | nt | nt | 2.3%
COc1cccc(-c2nc(SCC(=O)NC3CCCC3)c(-c3ccc(C)cc3)[nH]2)c1 | nt | ? | 11.2µM*[quencher] | -16.3% | nt
Cc1ccc(-c2ccc(C(=O)O)o2)cc1Cl | 15.3 | 10.3% | 10.8% | 8.8% | -4.7%
CCCCCCCCC#CCC#CCC#CCCCC(=O)O | 0.8 | -5.4% | -3.0% | -7.6% | 4.1%
S=c1[nH]nc(-c2ccco2)n1/N=C/c1ccccn1 | -4.3 | -7.8% | -5.7% | -7.7% | 79.4µM*
SMILES | FBPA coupling cs | Tau fibril FP | Tau fluor counter | Tau fibril ThT | Sfp PPTase inh
O=C(Nc1ccccc1)N1CCCC2(CCN(C(=O)c3cccc(F)c3)CC2)C1 | 1.6 | nt | nt | nt | 4.3%
Cc1c(C(=O)OCC(C)C)[nH]c2c1C(=O)CC(c1ccco1)C2 (stereo not drawn) | -0.4 | -0.2% | -10.4% | ? | 39.8µM*
Cc1cc(C)n(-c2nc3ccccc3nc2Nc2ccc(N(C)C)cc2)n1 | nt | ? | 17.8µM*[quencher] | ? | nt
CCOc1cc(CN2CCCCC2)ccc1OC | -0.8 | 1.7% | 8.9% | 2.7% | 7.0%
C=CCN1C(c2ccccc2)=CS/C1=C(\C#N)c1nnc2n1CCCCC2 | -1.2 | 7.7% | 5.1% | -1.7% | 63.1µM*
CC(=O)N1CCc2cc(S(=O)(=O)C(C)CC(=O)NCc3ccc(C)o3)ccc21 (stereo not drawn) | 1.3 | nt | nt | nt | -23.7%
COc1ccccc1CNc1ncccn1 | 0.2 | nt | nt | nt | 79.4µM*
CCC(C)NCCOCCOc1ccc(Cl)c2ccccc12 (stereo not drawn) | -6.9 | 7.9% | -14.6% | -9.6% | 20µM*
COc1ccc(C(=O)N2CCN(Cc3ccccc3[N+](=O)[O-])CC2)cc1 | 3.3 | nt | nt | nt | -26.4%
COc1ccc(C2C(C(C)=O)=C(C)N=c3s/c(=C\c4ccco4)c(=O)n32)c(OC)c1 (stereo not drawn) | -4.4 | -6.2% | ? | 12.6µM* | 50.1µM*
CCOC(=O)c1sc(N)c(C(=O)Nc2ccccc2)c1C | -2.0 | -5.0% | -11.4% | -13.4% | 20µM*
Cc1ccccc1-n1c(N)c(C(=O)Nc2ccc(F)cc2)sc1=S | -0.6 | 0.1% | 1.0% | 0.6% | ?
CC(C)[C@H](/C=C/C[Si](C)(C)C)[C@H](C)C(O)/C=C/CCCOC(=O)C(C)(C)C (stereo partly drawn) | 0.7 | nt | nt | nt | 4.6%
Cc1ccc(S(=O)(=O)Nc2nc3ccccc3nc2NCc2ccco2)cc1C | 8.2 | -1.2% | ? | ? | 2.8%
Cc1cccc(S(=O)(=O)Nc2ccc(C)c3c2OC(C)(C)C3)c1 | -44.4* | -2.2% | -16.7% | -10.8% | ?
Cc1cc(N2CCOCC2)nc2ccc(NC(=O)CCC(=O)N3CCC(C)CC3)cc12 | -33.0* | -7.3% | -13.1% | -8.1% | 12.5%
O=C(Nc1ccc(Cl)cc1)/C(=C/c1cccc(O)c1)c1nc2ccccc2s1 | 1.5 | ? | ? | 20µM* | 9.3%
Cc1cccc(NC(=O)CSc2nnc(NC(=O)CN3CCCCC3)s2)c1 | 3.5 | -0.6% | 0.5% | -0.7% | -18.6%
Cc1cc(C)c2nc3s/c(=C/c4ccccc4)c(=O)n3c2c1 | 5.5 | ? | -24.5% | 28.2µM* | 8.91µM*
COc1ccc(C2CC(=O)c3cc(-c4nc(-c5cccc(Cl)c5)cs4)c(=O)[nH]c3C2)cc1OC (stereo not drawn) | nt | -12.9% | -9.0% | -12.1% | nt
COc1cc(CN(CC2CCCO2)C(=O)c2ccc(F)cc2)cc(OC)c1OC (stereo not drawn) | nt | -6.1% | -8.2% | -5.6% | nt
CC(=O)Nc1ncc(N=Nc2cccc(C(F)(F)F)c2)s1 | -0.3 | nt | nt | nt | 17.4%
CC(=O)N(C)c1ccc(N=C2C(=O)Nc3ccccc32)cc1 | 0.9 | nt | nt | nt | 2.4%
COc1ccc(Br)cc1CNC(=O)CN1C(=O)c2cccnc2Oc2ccc(C)cc21 | nt | 13.3% | 4.8% | -15.8% | nt
